Compounds with a hit are over-represented: about 4.1% of the library has one in this group of screens.
hcDAF-12 act: H. contortus DAF-12 activation, primary screen; HEK293 hcDAF-12 lit1-tk-luc reporter, luminescence; 0% DMSO, 100% Δ7-dafachronic acid; AID 652067; activation, % at 6.8 µM; 1.4% of 370,000 active;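 active = activation above the mean of all tested compounds plus 3 SD, cut at about 5.5% in these data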
DAX1 inh-1: inhibits human nuclear receptor DAX1. HEK293 Gal4-DAX1 luciferase reporter, luminescence. P51843. inhibition, % at 6.75 µM. AID 504766. 0.99% of 340,000 active;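 active = inhibition above the mean over all tested compounds plus 3 SD, cut at about 4.2% in these data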;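 note: inhibition shows as a rise in luminescence from relieved DAX1 repression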
Target sequence (P51843 207-470 limits assumed): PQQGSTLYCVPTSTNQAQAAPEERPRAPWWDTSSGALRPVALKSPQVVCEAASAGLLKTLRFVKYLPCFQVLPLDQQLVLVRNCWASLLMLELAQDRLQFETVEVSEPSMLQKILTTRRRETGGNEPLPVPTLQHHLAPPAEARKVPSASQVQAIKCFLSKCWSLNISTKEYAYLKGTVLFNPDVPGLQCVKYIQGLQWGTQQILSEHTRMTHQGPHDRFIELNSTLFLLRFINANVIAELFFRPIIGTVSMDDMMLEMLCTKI
DAX1 inh-2: inhibitors of DAX1 repression of SF-1 activated StAR promoter | HEK293T StAR-luciferase reporter, SF-1/DAX-1 repression relief | inhibition, % at 6.8 µM | 1.1% of 370,000 active | AID 652010;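 active = inhibition above the mean over all tested compounds plus 3 SD, cut at about 3.6% in these data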;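 note: higher inhibition means more luminescence from relief of DAX-1 repression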
hgDAF12 agonist: agonists of H. glycines DAF-12 nuclear receptor | 1.8% of 370,000 active | AID 687014 | HEK293 GAL4-hgDAF12 UAS-luciferase reporter, agonist luminescence; normalized to butyrate control | activation, % at 6.8 µM;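 active = activation above a cutoff set at the mean of all screened compounds plus 3 SD, cut at about 10% in these data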
ssDAF-12 act: S. stercoralis DAF-12 activation, primary screen; AID 652126; 1% of 370,000 active; activation, % at 6.8 µM; HEK293 ssDAF-12/GRIP1 lit1-tk-luc reporter, luminescence; % of 3 µM dafachronic acid response;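 active = activation above the mean over all tested compounds plus 3 SD, cut at about 0.9% in these data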
hgDAF12 conf: hgDAF-12 agonism, confirmation assay | shares compounds with hgDAF12 agonist | HEK293 GAL4-hgDAF12 luciferase reporter, agonist mode; percent of butyrate response | activation, % at 6.8 µM | 80% of 3,300 active | AID 743050;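 active = mean activation over triplicate wells above the hit cutoff derived from the earlier primary screen, cut at about 11% in these data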
LXRb DAF12 ctr: LXR-beta agonism as DAF-12 counter-screen; shares compounds with hgDAF12 agonist; activation, % at 6.8 µM; HEK293 Gal4-LXR luciferase reporter, 24 h; AID 743051; 3,300 tested, under 10 active;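 active = mean activation of the triplicate above a set limit carried over from the primary screen, none filed active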
Target sequence (P55055 whole entry, looked up, the tested form may be a part): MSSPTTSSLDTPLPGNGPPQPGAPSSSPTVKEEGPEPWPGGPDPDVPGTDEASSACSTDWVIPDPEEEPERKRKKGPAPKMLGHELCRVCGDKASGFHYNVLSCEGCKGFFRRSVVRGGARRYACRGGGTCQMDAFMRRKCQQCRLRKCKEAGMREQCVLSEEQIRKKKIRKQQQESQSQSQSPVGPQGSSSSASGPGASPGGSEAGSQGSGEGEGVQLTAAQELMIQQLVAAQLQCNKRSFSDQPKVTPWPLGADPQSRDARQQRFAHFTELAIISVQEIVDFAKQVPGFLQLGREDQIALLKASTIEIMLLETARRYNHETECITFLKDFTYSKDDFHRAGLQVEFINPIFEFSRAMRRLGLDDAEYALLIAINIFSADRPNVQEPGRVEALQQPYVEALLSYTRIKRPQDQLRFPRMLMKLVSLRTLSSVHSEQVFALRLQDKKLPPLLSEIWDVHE
Of the large screens only hits and unclear results are named; the others gave an inactive call (follow-up assays come after a bar, where shown).

Cc1nn(-c2ccccn2)c2c1-c1nc(N)ncc1CC2	hgDAF12 agonist 18 | hgDAF12 conf 10 | LXRb DAF12 ctr inactive
C[C@@H](N)C(=O)Nc1ccc(Cl)cc1C(=O)c1ccc[nH]1	none (no result: DAX1 inh-1, DAX1 inh-2)
O=C(/C=C/c1ccc(Cl)c(Cl)c1)NC1=NCCS1	hgDAF12 agonist 13.4 | hgDAF12 conf 10.5 | LXRb DAF12 ctr inactive
C[C@H](CO)N1C[C@H](C)[C@H](CN(C)Cc2cncnc2)Oc2ncc(C#CC3(O)CCCC3)cc2C1=O	none
Cc1scc(C(=O)N/N=C/c2ccsc2)c1C	hgDAF12 agonist 18, ssDAF-12 act 1.1 | hgDAF12 conf 17 | LXRb DAF12 ctr inactive
O=C(Nc1nc2c(s1)CCCC2)Oc1ccccc1	none
O=C(O)C1C2CCC(O2)C1C(=O)Nc1ccc(F)cc1 (stereo unspecified)	none
CN1CCN(c2ccc(NC(=O)COc3ccccc3)cc2Cl)CC1	hgDAF12 agonist 15 | hgDAF12 conf 14 | LXRb DAF12 ctr inactive
COC(=O)c1cc(-c2ccc(F)c(Cl)c2)c(=O)n2c1CCC2	none (no result: DAX1 inh-1)
C/C(=N/NC(=O)c1cc(C(C)C)[nH]n1)c1cccs1	hcDAF-12 act 6.1, hgDAF12 agonist 14 | hgDAF12 conf 16 | LXRb DAF12 ctr inactive
CCOC(=O)C1C(c2cccs2)NC(=O)NC1(O)C(F)(F)F (stereo unspecified)	hgDAF12 agonist 24.2 | hgDAF12 conf inactive | LXRb DAF12 ctr inactive
OC(c1ccccc1)c1nc(/C=C/c2ccccc2)cs1 (stereo unspecified)	hgDAF12 agonist 15.7 (no result: DAX1 inh-1) | hgDAF12 conf 11.3 | LXRb DAF12 ctr inactive
Cc1ccc(C(C)(C)NC(=O)C2CCC(=O)N(CCCN3CCOCC3)C2)cc1 (stereo unspecified)	none
C/C(CC(=O)NC1CCCCC1)=N\NC(=O)c1ccccn1	hgDAF12 agonist 20 | hgDAF12 conf inactive | LXRb DAF12 ctr inactive
COc1ccc(/C=N/NC(=O)c2sccc2C)c2ccccc12	DAX1 inh-1 6.2, hgDAF12 agonist 15 | hgDAF12 conf inactive | LXRb DAF12 ctr inactive
C[C@H](O)[C@@H]1C(=O)N2CCc3c([nH]c4cccc(-c5ccccc5)c34)[C@@H]2C[C@@H]1N(C)C(=O)C1CCCCC1	none (no result: DAX1 inh-1)
CCc1nc2c(OCc3ccccc3C(=O)OC)cccn2c1N(C)C(=O)CC(C)C	none (no result: DAX1 inh-1)
Cc1cccc(C2NC(=O)c3ccccc3N2)c1 (stereo unspecified)	hgDAF12 agonist 16 | hgDAF12 conf 14 | LXRb DAF12 ctr inactive
C(=N\NC1=Nc2cccc3cccc1c23)/c1cccnc1	hgDAF12 agonist 16 | hgDAF12 conf 11 | LXRb DAF12 ctr inactive
COc1cc(NC(=O)C2CCCN(S(=O)(=O)c3cc(OC)ccc3OC)C2)cc(OC)c1 (stereo unspecified)	none (no result: DAX1 inh-1)
Oc1oc(-c2ccccc2)nc1/C=N/c1nccs1	none
Cc1nc(NC(=O)/C=C/c2ccco2)sc1C	hgDAF12 agonist 13 | hgDAF12 conf 19 | LXRb DAF12 ctr inactive
COCc1cc(N2CCN(C(=O)OC(C)(C)C)C[C@H]2C)ccc1N1C[C@@H](C)O[C@@H](C)C1	none (no result: DAX1 inh-1)
COc1ccc(Nc2ncnc3c2c(C)c(C)n3CCO)cc1	hgDAF12 agonist 16 | hgDAF12 conf 17 | LXRb DAF12 ctr inactive
Cc1ccc(S(=O)(=O)N2CCCc3nc(-c4ccc(Br)cc4)ccc32)cc1	none (no result: DAX1 inh-1)
O=C(O)Cn1cc(/C=c2/sc3nc4ccccc4n3c2=O)c2ccccc21	hcDAF-12 act 5.9, hgDAF12 agonist 17 | hgDAF12 conf 11 | LXRb DAF12 ctr inactive
C=C(C)CSc1nnc(-c2cc(-c3ccc(OC)cc3)n[nH]2)n1N	none (no result: DAX1 inh-1)
N/C(=N\OC(=O)c1cccc([N+](=O)[O-])c1)c1ccccn1	hcDAF-12 act 5.8, hgDAF12 agonist 15, ssDAF-12 act 0.9 | hgDAF12 conf 13 | LXRb DAF12 ctr inactive
CCCC/C(O)=C1\C(=O)CC(C)(C)CC1=Nc1ccccc1OC	none
C/C(=N\NC(=O)c1cc(C)[nH]n1)c1cccs1	DAX1 inh-2 4.5, hgDAF12 agonist 17 | hgDAF12 conf 14 | LXRb DAF12 ctr inactive
c1ccc(-c2csc(NC3CCCCC3)n2)cc1	hgDAF12 agonist 19.7 | hgDAF12 conf 24.5 | LXRb DAF12 ctr inactive
COC(=O)c1cc(S(=O)(=O)N2CCN(C(C)=O)CC2)cn1C	none (no result: DAX1 inh-1)
Cc1cc2ccccn2c1C(=O)c1ccc(Cl)cc1	none
Cc1ccc(NC(=O)c2ccc(F)cc2)nc1	hgDAF12 agonist 14.6 | hgDAF12 conf 11.7 | LXRb DAF12 ctr inactive
CCn1cc(C(=O)NCCCN2CCC(C)CC2)c(=O)c2cc(S(=O)(=O)N3CCCC3)ccc21	none
COc1ccc2c(c1OC)C(=O)N(c1cccc(C)c1)C2	DAX1 inh-2 3.6, hgDAF12 agonist 13, ssDAF-12 act 1.3 | hgDAF12 conf 16 | LXRb DAF12 ctr inactive
Fc1ccccc1CSc1nnc(-c2ccccc2)o1	hgDAF12 agonist 18 | hgDAF12 conf 14 | LXRb DAF12 ctr inactive
C#CCNC(=O)C[C@@H]1C(=O)N(Cc2ccc(OC)cc2)C2=CCN(C(=O)OC(C)(C)C)C[C@]21C(=O)OCC	none (no result: DAX1 inh-1)
CCN=C1S/C(=C/c2cc(C)n(-c3ccc(Cl)cc3F)c2C)C(=O)N1CC	none (no result: DAX1 inh-1, DAX1 inh-2)
N#Cc1ccc(S(=O)(=O)N2CCCCC2c2cc(C(=O)NCc3cccnc3)no2)cc1 (stereo unspecified)	none (no result: DAX1 inh-1)
O=c1c2ccccc2nnn1COc1cccc(Cl)c1	hgDAF12 agonist 13 | hgDAF12 conf inactive | LXRb DAF12 ctr inactive
COC(=O)c1ccccc1Oc1ccc(NC(=O)c2ccco2)cc1	hgDAF12 agonist 13.5 | hgDAF12 conf inactive | LXRb DAF12 ctr inactive
C=CCc1c(C)nc2cc(-c3ccc(C)cc3)[nH]n2c1=O	hcDAF-12 act 6.3, hgDAF12 agonist 13.8, ssDAF-12 act 1.0 | hgDAF12 conf 11.3 | LXRb DAF12 ctr inactive
N#Cc1ccccc1OCC(=O)OCC(=O)NC1CCCCC1	none
C[C@H](CO)N1C[C@H](C)[C@@H](CN(C)Cc2ccccc2)Oc2ccc(NC(=O)CCCCCC(=O)Nc3ccccc3N)cc2C1=O	hgDAF12 agonist 15.8 | hgDAF12 conf inactive | LXRb DAF12 ctr inactive
O=C(CNC(=O)c1cccs1)c1ccc(Cl)cc1	hgDAF12 agonist 15 | hgDAF12 conf 17 | LXRb DAF12 ctr inactive
CCC(c1nnnn1-c1ccc2c(c1)OCCO2)N1CCN(C(=O)C2CCCO2)CC1 (stereo unspecified)	none (no result: DAX1 inh-1)
CCCCCCCCN1C(=O)[C@@H](CC(=O)NCCCOC)C[C@@]2(C(=O)OC)C1=C[C@H](COCc1ccccc1)O[C@@H]2C	none (no result: DAX1 inh-1)
Cc1ccc(Nc2cc(-n3cccn3)ncn2)c(C)c1	hgDAF12 agonist 15 | hgDAF12 conf 12 | LXRb DAF12 ctr inactive
OCC1OC(n2cnc3c(SCc4ccccc4)ncnc32)C(O)C1O (stereo unspecified)	none
O=C(CCn1nnc2ccccc21)N1CCN(c2ccccc2)CC1	none
O=C(Nc1ccc(O)cc1)c1c(O)c2c([nH]c1=O)CCCC2	DAX1 inh-2 3.7, hgDAF12 agonist 14 | hgDAF12 conf 13 | LXRb DAF12 ctr inactive

Screens deposited in PubChem by The Scripps Research Institute Molecular Screening Center.
